Hits are enriched below; roughly 27% of the tested compounds scored in any of these assays.
Cav32 inh – inhibitors of human Cav3.2 T-type calcium channel. 100,000 tested, 4% active. Cav3.2-expressing cells, Fluo-4 calcium fluorescence FDSS; active compounds read low. O95180. AID 449739. B-score at 10 µM;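 active means single-dose well whose peak fluorescence ratio is a statistical outlier from its plate by either plate-standardised score or position-corrected B-score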
CYP2C9 inh – human CYP2C9 inhibition; P11712; CYP2C9 Supersomes, luciferin-H conversion, luminescence; inhibition, % at 5 µM; 96,000 tested, 20% active; AID 777;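 active means blocking of liver enzyme CYP2C9 beyond about 50% at 5 µM, limit read from the data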
CYP2C9 activ – activators of human CYP2C9. P11712. recombinant CYP2C9, luciferin-H conversion, luminescence; active compounds read high; factor 1 = untreated enzyme, 0 = blocked. activation factor at 5 µM. 96,000 tested, 1.4% active;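 active means activation factor of 2 or more for CYP2C9 at a 5 µM dose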
CYP2C19 act – increases human CYP2C19 enzyme activity; P33261; recombinant CYP2C19, luciferin-H EGE luminescence; active compounds read high; 0 = fully inhibited enzyme, 1 = untreated enzyme; activation factor at 5 µM; 96,000 tested, under 10 active; AID 1025;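 active means activation factor of at least 2 at 5 µM in the primary screen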
CYP2C19 inh – human CYP2C19 inhibition. AID 778. P33261. inhibition, % at 5 µM. CYP2C19 Supersomes, luciferin-H EGE luminescence, 30 min. 96,000 tested, 21% active;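 active means CYP2C19 inhibition above a set limit at 5 µM in the primary screen, cut at about 50% in these data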
PTK2B oligo ant – antagonists of human Pyk2 oligomerization | Q14289 | Q293 cells, Pyk2 FERM NanoBiT luminescence; active compounds read low | z-score (the deposit names both 25 µM and 10 µM) | 99,000 tested, 0.83% active;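 active means Z-score of -3 or lower, scaled per plate to the spread of control and sample wells; inactive means z-score above -3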;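 further: negative z-score means lost luminescence so less FERM oligomerization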
Large screens that a line does not name were inactive.

c1ccc(C(Cc2nc(-c3ccccn3)no2)c2ccccc2)cc1	CYP2C9 inh 54.5
CCOC(=O)N1CCN(C(=O)Cc2ccc(C)cc2)CC1	none
CCOC(=O)CC1=C(C(=O)OCC)C(c2cccs2)C(C#N)=C(N)O1 (configuration not stated)	CYP2C19 inh 78.1
COc1ccc(NC(=O)N2CCC(n3nnc4cc(C)ccc43)CC2)cc1	none (no result: CYP2C9 inh, CYP2C9 activ, CYP2C19 act, CYP2C19 inh)
CCOC(=O)c1cc2ccccc2n1CCN(CC)CC	none
CNC(=S)N1N=C(c2ccc(C)cc2)CC1c1ccc(OC)cc1 (configuration not stated)	Cav32 inh -4.1, CYP2C9 inh 93, CYP2C19 inh 77
Cc1cc(C)n2nc(SCC(=O)Nc3c(C)n(C)n(-c4ccccc4)c3=O)nc2n1	none
CCN(CC)S(=O)(=O)c1cccc(-c2cn3cc(C)ccc3n2)c1	CYP2C9 inh 67, CYP2C19 inh 61
COc1ccc2c(c1)c(CC(=O)Nc1ccc(C)cc1)c(C)n2C(=O)c1ccc(Cl)cc1	Cav32 inh -3.92, CYP2C9 inh 88.6, CYP2C19 inh 68.8
CC(C)CNC(=O)C1CCCN1S(=O)(=O)c1ccc(Cl)cc1 (configuration not stated)	none
COc1ccccc1N1CCN(CC(=O)c2c(C)n(C)c3ccccc23)CC1	CYP2C19 inh 54.5
O=C(c1cc(-c2ccccc2Cl)on1)N1CCN(C(=O)c2ccco2)CC1	CYP2C9 activ 2.2
C=CCOC(=O)C(C#N)c1nc2ccccc2nc1N1CCCC1 (configuration not stated)	none
O=C1C(Cl)=C(N2CCCCC2)C(=O)N1c1ccccc1	none
COc1ccc(S(=O)(=O)NCCSc2ccccc2)cc1OC	CYP2C9 activ 2.4, CYP2C19 inh 97.2
CCn1cnc2cc(NS(=O)(=O)c3ccc(C)cc3)ccc21	CYP2C9 inh 84, CYP2C19 inh 89
COc1ccc(CCNC(=O)C(=O)N2CCCCC2)cc1OC	none (no result: CYP2C9 inh, CYP2C9 activ, CYP2C19 act, CYP2C19 inh)
CCOc1ccc(-c2nc(N)ncc2-c2ccccc2)c(O)c1	none
CC(=O)Nc1ccc(S(=O)(=O)n2nc(-c3ccc(C)cc3)nc2N)cc1	CYP2C19 inh 50
O=C1CC(SCCO)C(=O)N1c1ccc(Oc2ccccc2)cc1 (configuration not stated)	none
C=CCn1c(CCNC(=O)c2ccccc2F)nnc1SCC(=O)Nc1nc2ccccc2s1	CYP2C9 inh 59
Cc1ccc(CSc2nncn2-c2ccccn2)cc1	none (no result: CYP2C9 inh, CYP2C9 activ, CYP2C19 act, CYP2C19 inh)
Cc1cc(C)nc(SCCCn2c(=O)[nH]c3ccccc32)n1	CYP2C19 inh 97.3
Cc1cc(-c2ccccc2)nc2[nH]n(-c3ccccc3)c(=O)c12	CYP2C9 inh 59
O=C(c1ccc2c(c1)OCO2)N1CCc2ccccc2C1	CYP2C19 inh 100
O=C(Cn1ncc2c1-c1ccccc1OC2)Nc1ccc(Cl)cn1	none (no result: PTK2B oligo ant)
N#CCCN1CCN(S(=O)(=O)c2ccc(S(=O)(=O)NCc3ccccc3)cc2)CC1	none (no result: PTK2B oligo ant)
CN(C)C(=O)c1c2c(nc3ccccc13)-c1ccccc1CC2	none
Brc1cc2c(cc1Cn1c(-c3cncs3)nc3ccccc31)OCO2	none
CCOC(=O)Oc1ccc2c(c1)C(C)=CC(C)(C)N2C(=O)OCC	CYP2C19 inh 56
CCOC(=O)C1C(C)=CC(=O)CC1c1ccco1 (configuration not stated)	none
O=C(Nc1ccccc1O)c1cc(S(=O)(=O)N2CCOCC2)c(Cl)cc1Cl	none
c1coc(C2Nc3cccc4cccc(c34)N2)c1	CYP2C9 inh 54.0, CYP2C19 inh 59.3 (no result: Cav32 inh, PTK2B oligo ant)
O=C(CSc1nc2ccccc2[nH]1)N1CCCCC1	CYP2C19 inh 88
O=c1cc(N2CCCCC2)c(-c2ccccc2)nn1Cc1cccc(Cl)c1	none
CC(Nc1nc(N2CCCCC2)nc2ccccc12)c1ccccc1 (configuration not stated)	Cav32 inh -7
CCOCCCNc1nc2c(c(=O)n(C)c(=O)n2C)n1CCCc1ccccc1	CYP2C9 inh 82, CYP2C19 inh 68
CCN(CC)S(=O)(=O)c1cccc(C(=O)Nc2cccc(C)c2)c1	none
CCCC(=O)CN1C(=O)C2(OCCO2)c2ccccc21	none

High-throughput results (PubChem BioAssay)
